# Measured values: PubChem BioAssay (NCI)
# Values joined by “and” are separate entries in the source; they are usually repeats but may differ in a detail not shown here. Equal entries are not always repeated. The panel holds about 83,000 compounds, 20% with a hit somewhere; the sample as a whole holds those more often.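 A percent growth of 40 corresponds to 60% growth inhibition; 0 means no net growth; -100 means all cells died. Active threshold: below 10.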 Active and inactive are the calls of the source.
# System: TK-10 renal
# Assay: NCI-60 one-dose screen, 48 h (100 = growth as untreated, 0 = no growth, -100 = all killed)
# Details: 0.25 µM
# Experimental: Growth inhibition of the TK-10 human tumor cell line is measured as a screen for anti-cancer activity. Cells are grown in 96 well plates and exposed to the test compound for 48 hours. Compounds are tested at a single concentration, which is 10^-5 M for most compounds. The reported endpoint is percent growth (GI% or GIPRCNT), where numbers from 0 - 100% represent growth inhibition, and numbers from -100% - 0 represent cell death. For example, a value of 40 represents 60% growth inhibition. A value of 0 means no net growth occurred over the course of the experiment. A value of -40 indicates 40% of cells at the beginning of the experiment died by the end of the experiment. A value of -100 means all cells are dead at the end of the experiment.
# NCI-60 Human Tumor Cell Lines Screen was performed using the standard one-dose NCI protocol, which is described in more detail at https://dtp.cancer.gov/discovery_development/nci-60/default.htm.
# Compounds with GIPRCNT values below 10 were considered active. Activity score was based on GIPRCNT using the following formula: […]
# Score is 0 for GIPRCNT values of 100 or above, 50 for GIPRCNT values of 0, and 100 for GIPRCNT values of -100.
row,SMILES,growth
1,CCCCCCCCCCCCCCCc1ccc(Cl)c(O)c1Cl (tested in a mixture with another compound),68.9% (inactive)

# Same assay, conditions: 10 µM
row,SMILES,growth
1,CC1(C)OB(c2ccc(Cn3cc(F)c(=O)[nH]c3=O)cc2)OC1(C)C,102% (inactive)
2,CC(C)(C)c1cc(NC(=O)Cc2ccc(-c3cnc4cc(-c5cnn(CCN6CCOCC6)c5)ccc4n3)cc2)no1,34.9% (inactive)
3,CCCCCCCCCCCCCCCc1ccc(Cl)c(O)c1Cl (tested in a mixture with another compound),115% (inactive)

# Same assay, conditions: 10 µM unless noted
row,SMILES,growth
1,COc1ccc(C2c3cc4c(c(OC)c3CC3OCC(=O)C32)OCO4)cc1OC (stereo not given),46.4% [100 µM] (inactive) and -11% [100 µM] (active)
2,Nc1ncnc2c1ncn2C1CC(O)C(CO)O1 (stereo not given),113% (inactive) and 109% (inactive)
3,Clc1ccc(SSc2ccc(Cl)cc2)cc1,88% (inactive) and 106% (inactive)
4,CCC1OC2(C)CC(C#N)(C#N)C1(C#N)C(=N)O2 (stereo not given),92.1% [100 µM] (inactive)
5,Cc1cc(C)c(N)c(Br)c1,108% (inactive) and 112% (inactive)
6,COc1cc(NS(C)(=O)=O)ccc1Nc1c2ccccc2nc2c(C)cccc12,-39.5% (active) and -35.3% (active)
7,COc1cc(Oc2c(C)c(Cl)c(OC)c(Cl)c2OC)c2c(c1Cl)COC2=O,20.3% [100 µM] (inactive) and 9.52% [100 µM] (active)
8,COC(=O)C(C(=O)C(=O)NC1Nc2ccc(C)cc2S1)c1nc2ccc(Cl)cc2[nH]c1=O (stereo not given),113% [100 µM] (inactive) and 71.4% [100 µM] (inactive)
9,COC(=O)C(=O)C(C(=O)C(=O)Nc1ccccc1C(C)=O)c1nc2ccc(C(=O)c3ccccc3)cc2[nH]c1=O (stereo not given),114% [100 µM] (inactive) and 17.9% [100 µM] (inactive)
10,CCO/C=N\C1=C(C#N)SC2=N/C(=C\c3ccc(OC)cc3)C(=O)N21,92.7% [100 µM] (inactive) and 103% [100 µM] (inactive)
11,COc1ccc2nc(Cl)cc(C)c2c1,73.7% (inactive) and 78.9% (inactive)
12,COC(=O)[C@H]1CCCN1C(=O)C1CCCN1C(=O)[C@@H](Cc1ccccc1)NC(=S)Nc1cc(C(F)(F)F)cc(C(F)(F)F)c1 (stereo not given in full),114% (inactive) and 90% (inactive)
13,COc1ccc(/C=C2/NC(=S)N=C2Cl)cc1,92.7% [100 µM] (inactive) and -42.1% [100 µM] (active)
14,Cc1ccc(S(=O)(=O)Nc2ccc3cc([N+](=O)[O-])ccc3c2[N+](=O)[O-])cc1,78.5% (inactive) and 101% (inactive)
15,CCCCCC(O)(CCCCC)CCCCCCCCC1=C(O)c2ccccc2C(=O)C1=O,0.969% [100 µM] (active) and -7.87% [100 µM] (active)
16,CNC(=O)c1cc(Oc2ccc(NC(=O)Nc3ccc(Cl)c(C(F)(F)F)c3)cc2)ccn1,-11.8% (active) and 25.8% (inactive)
17,COc1ccccc1NC(=O)OCC#CCOC(=O)Nc1ccccc1OC,99.2% (inactive) and 91.2% (inactive)

row,SMILES,growth
1,Cc1cc2nn(C3CCCO3)nc2cc1C (stereo not given),81.3% [100 µM] (inactive) and 101% [100 µM] (inactive)
2,Cc1ccc(/C=N/Nc2ccccn2)s1,147% [100 µM] (inactive) and 60.9% [100 µM] (inactive)
3,CC(C)=CCc1cc(C2COc3cc4c(c(O)c3C2=O)C=CC(C)(C)O4)c(O)cc1O (stereo not given),-14.3% [100 µM] (active) and -100% [100 µM] (active)
4,CN(C)CCCN1c2ccccc2Sc2ccc(Cl)cc21,122% (inactive) and 92.6% (inactive)
5,COc1ccc(-c2cn[nH]c2-c2cc(OC)c(OC)c(OC)c2)cc1N,76.4% (inactive) and 91.4% (inactive)
6,O=S(=O)(Nc1ccccc1)C1CCCCC1,103% (inactive) and 102% (inactive)
7,CC1CCCC(=O)O1 (stereo not given),103% (inactive) and 108% (inactive)
8,CCOc1ccc2cc(-c3nn(CC4CCN(C)CC4)c4ncnc(N)c34)ccc2c1,70.9% (inactive) and 77.8% (inactive)
9,Cc1cc(O)c(C(C)C)cc1S(=O)(=O)O (tested in a mixture with another compound),87.8% (inactive) and 33.8% (inactive) and 132% (inactive)
10,N#CC1(C#N)C2CCCCC23OC(=N)C1(C#N)C(c1ccco1)O3 (stereo not given),-40.6% [100 µM] (active)
11,CC(C)N=c1cc2n(-c3ccc(Cl)cc3)c3ccccc3nc-2cc1Nc1ccc(Cl)cc1,26.2% (inactive) and 58.6% (inactive) and 5.66% (active)
12,O=C(O)CSCc1nc2ccccc2[nH]1,121% (inactive)
13,CN1CCN(c2ccc3nc(-c4c(N)c5c(F)cccc5[nH]c4=O)[nH]c3c2)CC1,35.1% (inactive) and 45.8% (inactive)
14,O=C(CCc1ccc(O)c(O)c1)c1ccc(O)c(O)c1O,74.7% [100 µM] (inactive) and -88% [100 µM] (active)
15,CC1OC(Oc2c(-c3cc(O)c(O)c(O)c3)oc3cc(O)cc(O)c3c2=O)C(O)C(O)C1O (stereo not given),90.9% [100 µM] (inactive) and 92.6% [100 µM] (inactive)
16,CSc1nc(Br)nc2ncn(C3CC(Oc4ccc(C)cc4)C(COc4ccc(C)cc4)O3)c12 (stereo not given),111% [100 µM] (inactive) and -100% [100 µM] (active)
17,CCOC(=O)c1c(C)oc(C)c(C(=O)OCC)c1=O,98.1% (inactive) and 106% (inactive)

# Same assay, conditions: 30 µM
row,SMILES,growth
1,CC(C)(C)c1cc(NC(=O)Cc2ccc(-c3cnc4cc(-c5cnn(CCN6CCOCC6)c5)ccc4n3)cc2)no1,40.8% (inactive)

# Same assay, conditions: 50 µM
row,SMILES,growth
1,CC1(C)OB(c2ccc(Cn3cc(F)c(=O)[nH]c3=O)cc2)OC1(C)C,79.3% (inactive)
